# Legend:
# Experiment in all cases: DAPPL (digital affinity profiling via proximity ligation, sequencing); 10 mM Tris-HCl pH 7.5, 50 mM NaCl, 1 mM DTT, 4% glycerol, room temperature, 30 min; GST-TFs on glutathione beads, 16-mer random dsDNA library, 0.1% formaldehyde crosslink after washing; high values mean tight binding
# FEV = molecular target: T1, FEV (Homo sapiens, UniProt Q99581 1-238); settings: protein: recombinant; tags: N-terminal GST; dsDNA, one strand shown
# T1 sequence: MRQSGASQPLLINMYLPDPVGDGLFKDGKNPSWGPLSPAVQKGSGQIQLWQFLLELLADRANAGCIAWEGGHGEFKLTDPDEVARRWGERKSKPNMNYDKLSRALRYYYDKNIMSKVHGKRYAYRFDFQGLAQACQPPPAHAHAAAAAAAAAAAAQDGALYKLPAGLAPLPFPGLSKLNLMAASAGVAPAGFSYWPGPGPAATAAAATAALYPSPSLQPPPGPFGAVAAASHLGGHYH
# In short: (§1)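 Pools of DNA-barcoded human transcription factors, expressed in yeast as GST fusions on glutathione beads and combined with a tag-only sample, were incubated with 200 nmole of a 16-mer random double-stranded DNA library. Incubation took 30 min at room temperature in Tris/NaCl/DTT/glycerol buffer and was followed by washing, 0.1% formaldehyde crosslinking, proximity ligation (BsaI/T4 ligase, 1 h, 37 °C), PCR amplification and sequencing on an Illumina NextSeq500. Binding signal is the ratio of a hexamer's read frequency for a factor to its frequency for the tag-only sample.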
# ETV5 = ETV5 (Homo sapiens, UniProt P41161 1-510); settings: protein: recombinant; tags: N-terminal GST; dsDNA, one strand shown
# ETV5, sequence (P41161 whole entry): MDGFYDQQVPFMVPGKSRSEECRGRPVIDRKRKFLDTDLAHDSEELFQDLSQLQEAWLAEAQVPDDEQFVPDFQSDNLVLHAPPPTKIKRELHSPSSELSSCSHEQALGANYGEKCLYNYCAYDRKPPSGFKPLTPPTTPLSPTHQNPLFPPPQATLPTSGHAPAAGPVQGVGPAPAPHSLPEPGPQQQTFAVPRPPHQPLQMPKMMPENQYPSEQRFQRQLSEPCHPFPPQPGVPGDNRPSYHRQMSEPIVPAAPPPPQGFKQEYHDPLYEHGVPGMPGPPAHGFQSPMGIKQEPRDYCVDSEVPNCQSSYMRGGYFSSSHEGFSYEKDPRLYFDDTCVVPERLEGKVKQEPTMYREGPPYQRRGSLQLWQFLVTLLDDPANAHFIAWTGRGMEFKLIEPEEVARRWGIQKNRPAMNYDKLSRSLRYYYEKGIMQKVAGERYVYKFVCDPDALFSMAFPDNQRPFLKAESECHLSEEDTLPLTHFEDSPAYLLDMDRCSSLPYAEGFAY
# In short: as §1
# HSF1 = HSF1 (Homo sapiens, UniProt Q00613 1-529); settings: protein: recombinant; tags: N-terminal GST; chain copies: 3; dsDNA, one strand shown
# HSF1, sequence (Q00613 whole entry): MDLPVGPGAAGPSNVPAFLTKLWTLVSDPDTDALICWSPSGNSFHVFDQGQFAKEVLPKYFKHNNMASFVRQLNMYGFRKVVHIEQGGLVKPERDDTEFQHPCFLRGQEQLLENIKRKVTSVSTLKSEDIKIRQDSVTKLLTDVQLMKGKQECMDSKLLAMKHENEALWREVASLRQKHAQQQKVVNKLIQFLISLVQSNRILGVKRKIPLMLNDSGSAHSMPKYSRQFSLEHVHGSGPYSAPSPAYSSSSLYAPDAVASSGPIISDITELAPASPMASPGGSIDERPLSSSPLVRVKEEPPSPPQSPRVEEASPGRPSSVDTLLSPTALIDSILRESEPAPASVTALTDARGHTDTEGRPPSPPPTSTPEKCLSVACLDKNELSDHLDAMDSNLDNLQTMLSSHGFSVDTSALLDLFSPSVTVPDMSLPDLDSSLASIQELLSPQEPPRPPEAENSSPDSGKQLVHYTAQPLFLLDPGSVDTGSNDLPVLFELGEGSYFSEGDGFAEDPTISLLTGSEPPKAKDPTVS
# In short: as §1
# SPIC = molecular target: T2, SPIC (Homo sapiens, UniProt Q8N5J4 1-248); settings: protein: recombinant; tags: N-terminal GST; dsDNA, one strand shown
# T2 sequence: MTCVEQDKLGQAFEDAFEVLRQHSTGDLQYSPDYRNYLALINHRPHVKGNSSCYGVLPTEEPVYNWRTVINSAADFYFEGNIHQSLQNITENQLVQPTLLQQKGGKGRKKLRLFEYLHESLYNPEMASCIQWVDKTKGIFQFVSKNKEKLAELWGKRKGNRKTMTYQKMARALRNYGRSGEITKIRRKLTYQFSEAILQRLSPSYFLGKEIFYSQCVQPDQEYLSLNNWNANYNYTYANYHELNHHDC
# In short: as §1
# ELF4 = ELF4 (Homo sapiens, UniProt Q99607 1-663); settings: protein: recombinant; tags: N-terminal GST; dsDNA, one strand shown
# ELF4, sequence (Q99607 whole entry): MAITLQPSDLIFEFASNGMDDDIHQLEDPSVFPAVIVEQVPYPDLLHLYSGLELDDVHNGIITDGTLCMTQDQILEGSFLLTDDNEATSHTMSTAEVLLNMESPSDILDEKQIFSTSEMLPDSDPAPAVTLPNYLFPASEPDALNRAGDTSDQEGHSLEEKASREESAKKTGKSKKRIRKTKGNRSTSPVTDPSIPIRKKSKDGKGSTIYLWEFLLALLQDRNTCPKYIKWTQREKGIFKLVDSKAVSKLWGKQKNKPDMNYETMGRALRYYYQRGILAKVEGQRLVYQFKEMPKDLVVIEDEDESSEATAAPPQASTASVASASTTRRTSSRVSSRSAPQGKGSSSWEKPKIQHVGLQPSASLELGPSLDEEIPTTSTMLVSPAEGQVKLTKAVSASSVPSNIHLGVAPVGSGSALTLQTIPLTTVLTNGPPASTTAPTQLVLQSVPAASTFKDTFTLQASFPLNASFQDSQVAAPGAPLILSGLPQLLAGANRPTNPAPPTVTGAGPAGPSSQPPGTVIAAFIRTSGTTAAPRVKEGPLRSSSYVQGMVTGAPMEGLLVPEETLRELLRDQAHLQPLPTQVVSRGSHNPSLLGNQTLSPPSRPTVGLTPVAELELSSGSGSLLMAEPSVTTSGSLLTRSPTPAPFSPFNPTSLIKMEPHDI
# In short: as §1
# ELK4 = molecular target: T3, ELK4 (Homo sapiens, UniProt P28324-2 1-405); settings: protein: recombinant; tags: N-terminal GST; dsDNA, one strand shown
# T3 sequence: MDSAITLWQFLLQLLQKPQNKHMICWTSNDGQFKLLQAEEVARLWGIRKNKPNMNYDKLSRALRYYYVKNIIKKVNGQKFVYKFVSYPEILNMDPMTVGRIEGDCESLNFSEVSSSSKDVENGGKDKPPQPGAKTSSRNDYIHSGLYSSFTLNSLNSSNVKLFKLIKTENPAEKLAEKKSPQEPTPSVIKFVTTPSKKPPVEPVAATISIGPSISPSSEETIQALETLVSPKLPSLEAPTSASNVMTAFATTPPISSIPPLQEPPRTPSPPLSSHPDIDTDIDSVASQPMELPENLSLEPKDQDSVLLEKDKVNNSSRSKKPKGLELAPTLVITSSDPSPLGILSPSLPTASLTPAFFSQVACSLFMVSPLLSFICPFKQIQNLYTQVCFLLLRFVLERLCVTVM
# In short: as §1
# ETV2 = molecular target: T4, ETV2 (Homo sapiens, UniProt O00321 1-342); settings: protein: recombinant; tags: N-terminal GST; dsDNA, one strand shown
# T4 sequence: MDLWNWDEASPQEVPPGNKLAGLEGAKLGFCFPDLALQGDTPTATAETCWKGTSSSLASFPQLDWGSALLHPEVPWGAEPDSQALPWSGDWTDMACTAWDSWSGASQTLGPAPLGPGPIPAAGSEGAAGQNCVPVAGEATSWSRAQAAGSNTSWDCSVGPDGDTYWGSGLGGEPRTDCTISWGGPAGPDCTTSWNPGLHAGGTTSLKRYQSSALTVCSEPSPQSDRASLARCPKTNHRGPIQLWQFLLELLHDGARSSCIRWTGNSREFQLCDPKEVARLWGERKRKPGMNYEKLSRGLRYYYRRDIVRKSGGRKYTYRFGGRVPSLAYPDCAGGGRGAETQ
# In short: as §1
# ELF3 = molecular target: T5, ELF3 (Homo sapiens, UniProt P78545 1-371); settings: protein: recombinant; tags: N-terminal GST; dsDNA, one strand shown
# T5 sequence: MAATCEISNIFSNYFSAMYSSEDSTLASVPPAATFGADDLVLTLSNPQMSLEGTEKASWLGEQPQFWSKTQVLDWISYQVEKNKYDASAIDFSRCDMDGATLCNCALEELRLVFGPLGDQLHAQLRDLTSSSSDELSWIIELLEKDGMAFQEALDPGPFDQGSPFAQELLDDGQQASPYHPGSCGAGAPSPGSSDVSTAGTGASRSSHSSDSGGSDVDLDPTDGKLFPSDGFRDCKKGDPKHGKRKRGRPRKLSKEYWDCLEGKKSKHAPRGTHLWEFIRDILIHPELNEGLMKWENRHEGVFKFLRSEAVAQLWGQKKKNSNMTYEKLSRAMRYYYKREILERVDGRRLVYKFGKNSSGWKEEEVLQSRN
# In short: as §1
# CRX = CRX (Homo sapiens, UniProt O43186 1-299); settings: protein: recombinant; tags: N-terminal GST; dsDNA, one strand shown
# CRX, sequence (O43186 whole entry): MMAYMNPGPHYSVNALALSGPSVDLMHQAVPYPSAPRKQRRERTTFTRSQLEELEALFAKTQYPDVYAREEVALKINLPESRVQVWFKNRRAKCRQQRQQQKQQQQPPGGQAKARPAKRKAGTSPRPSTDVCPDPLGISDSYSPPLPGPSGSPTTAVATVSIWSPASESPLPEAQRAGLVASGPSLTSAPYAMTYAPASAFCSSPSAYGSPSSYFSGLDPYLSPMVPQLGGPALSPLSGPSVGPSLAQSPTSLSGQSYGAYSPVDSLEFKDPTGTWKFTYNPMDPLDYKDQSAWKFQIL
# In short: as §1
# ETV1 = ETV1 (Homo sapiens, UniProt P50549 1-477); settings: protein: recombinant; tags: N-terminal GST; dsDNA, one strand shown
# ETV1, sequence (P50549 whole entry): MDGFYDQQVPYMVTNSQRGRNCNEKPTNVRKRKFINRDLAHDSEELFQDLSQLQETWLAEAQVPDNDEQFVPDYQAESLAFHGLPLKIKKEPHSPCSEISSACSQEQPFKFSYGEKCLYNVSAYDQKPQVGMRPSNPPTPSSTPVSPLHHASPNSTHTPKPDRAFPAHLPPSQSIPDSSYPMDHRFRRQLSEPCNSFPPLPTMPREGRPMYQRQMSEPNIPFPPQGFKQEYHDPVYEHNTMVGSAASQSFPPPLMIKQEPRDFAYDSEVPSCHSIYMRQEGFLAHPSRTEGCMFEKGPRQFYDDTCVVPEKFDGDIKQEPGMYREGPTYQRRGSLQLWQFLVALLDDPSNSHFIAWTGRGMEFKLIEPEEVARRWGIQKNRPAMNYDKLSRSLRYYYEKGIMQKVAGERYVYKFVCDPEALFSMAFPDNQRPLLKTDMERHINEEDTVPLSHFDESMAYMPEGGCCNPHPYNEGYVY
# In short: as §1
# ERF = molecular target: T6, ERF (Homo sapiens, UniProt P50548 1-548); settings: protein: recombinant; tags: N-terminal GST; dsDNA, one strand shown
# T6 sequence: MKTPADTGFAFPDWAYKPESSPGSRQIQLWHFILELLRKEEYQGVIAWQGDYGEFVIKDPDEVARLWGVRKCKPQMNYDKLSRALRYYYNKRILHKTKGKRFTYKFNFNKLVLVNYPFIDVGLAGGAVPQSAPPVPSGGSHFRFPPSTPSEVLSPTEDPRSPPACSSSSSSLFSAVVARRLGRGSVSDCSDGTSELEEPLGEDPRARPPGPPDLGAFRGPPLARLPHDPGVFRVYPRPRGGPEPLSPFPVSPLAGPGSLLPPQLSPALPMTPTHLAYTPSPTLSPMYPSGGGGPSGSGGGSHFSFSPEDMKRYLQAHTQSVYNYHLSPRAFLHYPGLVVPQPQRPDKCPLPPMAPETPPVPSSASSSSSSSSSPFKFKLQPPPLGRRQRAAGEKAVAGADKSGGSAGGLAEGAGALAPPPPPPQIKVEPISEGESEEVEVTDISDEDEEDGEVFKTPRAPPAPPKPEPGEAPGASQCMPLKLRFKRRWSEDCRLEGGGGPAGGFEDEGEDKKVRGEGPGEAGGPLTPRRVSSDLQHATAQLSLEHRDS
# In short: as §1
# ETV3L = molecular target: T7, ETV3L (Homo sapiens, UniProt Q6ZN32 1-361); settings: protein: recombinant; tags: N-terminal GST; dsDNA, one strand shown
# T7 sequence: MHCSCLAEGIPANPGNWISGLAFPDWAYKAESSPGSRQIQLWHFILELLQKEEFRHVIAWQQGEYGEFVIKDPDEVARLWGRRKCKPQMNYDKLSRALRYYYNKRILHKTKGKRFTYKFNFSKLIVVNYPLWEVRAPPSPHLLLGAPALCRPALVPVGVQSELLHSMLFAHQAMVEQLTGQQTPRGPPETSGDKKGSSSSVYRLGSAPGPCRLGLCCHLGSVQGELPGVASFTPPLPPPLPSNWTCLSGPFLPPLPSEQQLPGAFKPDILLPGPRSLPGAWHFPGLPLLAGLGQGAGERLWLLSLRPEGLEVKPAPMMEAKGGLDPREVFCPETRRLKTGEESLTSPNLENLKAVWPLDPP
# In short: as §1
# ETS2 = molecular target: T8, ETS2 (Homo sapiens, UniProt P15036 1-469); settings: protein: recombinant; tags: N-terminal GST; dsDNA, one strand shown
# T8 sequence: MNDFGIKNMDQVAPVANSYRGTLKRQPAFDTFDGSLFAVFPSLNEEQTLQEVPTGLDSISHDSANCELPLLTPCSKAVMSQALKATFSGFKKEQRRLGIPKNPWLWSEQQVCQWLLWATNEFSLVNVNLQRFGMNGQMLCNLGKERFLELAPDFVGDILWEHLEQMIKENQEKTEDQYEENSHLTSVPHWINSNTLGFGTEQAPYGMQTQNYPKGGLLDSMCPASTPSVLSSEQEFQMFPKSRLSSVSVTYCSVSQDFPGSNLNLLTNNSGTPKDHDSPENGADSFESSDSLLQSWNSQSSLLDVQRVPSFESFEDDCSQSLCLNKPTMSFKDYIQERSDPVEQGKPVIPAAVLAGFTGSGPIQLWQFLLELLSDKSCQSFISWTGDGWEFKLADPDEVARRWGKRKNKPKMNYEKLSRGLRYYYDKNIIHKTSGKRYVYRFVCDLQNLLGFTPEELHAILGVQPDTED
# In short: as §1
# SPDEF = molecular target: T9, SPDEF (Homo sapiens, UniProt O95238 1-335); settings: protein: recombinant; tags: N-terminal GST; dsDNA, one strand shown
# T9 sequence: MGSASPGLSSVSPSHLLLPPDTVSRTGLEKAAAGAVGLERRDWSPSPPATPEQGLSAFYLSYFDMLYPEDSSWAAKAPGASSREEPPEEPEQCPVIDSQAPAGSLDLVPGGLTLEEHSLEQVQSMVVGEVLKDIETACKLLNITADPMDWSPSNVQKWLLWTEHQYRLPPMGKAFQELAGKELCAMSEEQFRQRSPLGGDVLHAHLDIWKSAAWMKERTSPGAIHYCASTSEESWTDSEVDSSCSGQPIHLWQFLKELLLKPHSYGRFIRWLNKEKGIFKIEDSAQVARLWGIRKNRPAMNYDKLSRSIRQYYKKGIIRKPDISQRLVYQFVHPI
# In short: as §1
# ETV7 = molecular target: T10, ETV7 (Homo sapiens, UniProt Q9Y603 1-341); settings: protein: recombinant; tags: N-terminal GST; dsDNA, one strand shown
# T10 sequence: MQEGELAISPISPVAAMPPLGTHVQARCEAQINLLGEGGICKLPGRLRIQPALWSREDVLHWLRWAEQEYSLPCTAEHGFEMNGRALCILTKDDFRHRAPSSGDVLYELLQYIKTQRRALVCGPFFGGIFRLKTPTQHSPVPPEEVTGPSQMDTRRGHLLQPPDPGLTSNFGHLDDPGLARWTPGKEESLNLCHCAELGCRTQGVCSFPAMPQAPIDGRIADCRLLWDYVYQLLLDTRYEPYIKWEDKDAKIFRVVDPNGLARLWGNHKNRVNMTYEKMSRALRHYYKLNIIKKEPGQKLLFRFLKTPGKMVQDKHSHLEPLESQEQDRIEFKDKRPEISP
# In short: as §1
# ELF5 = molecular target: T11, ELF5 (Homo sapiens, UniProt Q9UKW6-2 1-255); settings: protein: recombinant; tags: N-terminal GST; dsDNA, one strand shown
# T11 sequence: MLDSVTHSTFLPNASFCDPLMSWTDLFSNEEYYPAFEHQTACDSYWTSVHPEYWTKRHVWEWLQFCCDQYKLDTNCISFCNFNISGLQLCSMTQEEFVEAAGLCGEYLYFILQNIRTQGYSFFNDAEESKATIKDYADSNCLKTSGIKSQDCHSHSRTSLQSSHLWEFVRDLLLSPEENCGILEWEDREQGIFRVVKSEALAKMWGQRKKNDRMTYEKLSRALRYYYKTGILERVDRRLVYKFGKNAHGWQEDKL
# In short: as §1
# ETV3 = molecular target: T12, ETV3 (Homo sapiens, UniProt P41162-2 1-143); settings: protein: recombinant; tags: N-terminal GST; dsDNA, one strand shown
# T12 sequence: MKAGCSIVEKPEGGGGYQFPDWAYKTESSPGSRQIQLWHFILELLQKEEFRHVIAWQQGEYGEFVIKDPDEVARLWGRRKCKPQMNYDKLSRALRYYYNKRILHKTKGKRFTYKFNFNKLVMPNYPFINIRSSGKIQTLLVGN
# In short: as §1
# ETV6 = ETV6 (Homo sapiens, UniProt P41212 1-452); settings: protein: recombinant; tags: N-terminal GST; dsDNA, one strand shown
# ETV6, sequence (P41212 whole entry): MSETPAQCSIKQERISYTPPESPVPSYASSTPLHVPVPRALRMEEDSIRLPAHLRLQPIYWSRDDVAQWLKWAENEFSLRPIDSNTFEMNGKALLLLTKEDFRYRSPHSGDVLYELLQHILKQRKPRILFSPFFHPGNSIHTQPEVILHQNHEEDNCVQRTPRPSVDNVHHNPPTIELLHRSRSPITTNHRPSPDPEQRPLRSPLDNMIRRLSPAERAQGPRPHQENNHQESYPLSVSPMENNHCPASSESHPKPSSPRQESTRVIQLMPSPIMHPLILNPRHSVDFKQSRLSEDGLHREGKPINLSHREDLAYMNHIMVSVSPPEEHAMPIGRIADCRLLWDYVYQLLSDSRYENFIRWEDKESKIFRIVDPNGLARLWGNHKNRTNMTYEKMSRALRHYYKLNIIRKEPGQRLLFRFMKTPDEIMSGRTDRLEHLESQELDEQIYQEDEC
# In short: as §1
sequence,measurement,setting,value
AAATGG,binding signal,FEV,"1.42 fold enrichment (6-mer frequency, TF over GST control)"
same,binding signal,ETV5,"1.56 fold enrichment (6-mer frequency, TF over GST control)"
same,binding signal,HSF1,"1.27 fold enrichment (6-mer frequency, TF over GST control)"
same,binding signal,SPIC,"1.51 fold enrichment (6-mer frequency, TF over GST control)"
same,binding signal,ELF4,"1.49 fold enrichment (6-mer frequency, TF over GST control)"
same,binding signal,ELK4,"1.5 fold enrichment (6-mer frequency, TF over GST control)"
same,binding signal,ETV2,"1.47 fold enrichment (6-mer frequency, TF over GST control)"
same,binding signal,ELF3,"1.48 fold enrichment (6-mer frequency, TF over GST control)"
same,binding signal,CRX,"1.22 fold enrichment (6-mer frequency, TF over GST control)"
same,binding signal,ETV1,"1.5 fold enrichment (6-mer frequency, TF over GST control)"
same,binding signal,ERF,"1.49 fold enrichment (6-mer frequency, TF over GST control)"
same,binding signal,ETV3L,"1.54 fold enrichment (6-mer frequency, TF over GST control)"
same,binding signal,ETS2,"1.54 fold enrichment (6-mer frequency, TF over GST control)"
same,binding signal,SPDEF,"1.41 fold enrichment (6-mer frequency, TF over GST control)"
same,binding signal,ETV7,"1.38 fold enrichment (6-mer frequency, TF over GST control)"
same,binding signal,ELF5,"1.52 fold enrichment (6-mer frequency, TF over GST control)"
same,binding signal,ETV3,"1.5 fold enrichment (6-mer frequency, TF over GST control)"
same,binding signal,ETV6,"1.47 fold enrichment (6-mer frequency, TF over GST control)"

# From PMC7862700, “An all-to-all approach to the identification of sequence-specific readers for epigenetic DNA modifications on cytosine”
